Records with an inconclusive call do not appear. Calls of active or inactive are those of the source. How the source made its calls: active means hit-call score of the fitted dose curve at least 0.9, where 1 is the maximum; inconclusive means response in the unintended direction; inactive means score below 0.9.
Assays:
[1] = Tanguay_ZF_120hpf_SOMI_legacy: (Legacy) Oregon State University Tanguay Lab 120 Hour Post-fertilization zebrafish Assay for Somite Malformation (AID 2283647)
Method in brief: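 Binary somite-defect scoring at 120 hpf, omitted for embryos that died, in wild-type (Tropical 5D) zebrafish with chorion removed by pronase at 4 hpf; static exposure began 6 hpf, single embryos per well, 28C, 0.64% DMSO; fitted positive versus DMSO.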

[2] = Tanguay_ZF_120hpf_PFIN_legacy: (Legacy) Oregon State University Tanguay Lab 120 Hour Post-fertilization zebrafish Assay for Pectoral Fin Malformation (AID 2283648);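 further: each larva judged yes or no for fin defect by brightfield with dead larvae skipped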
Method in brief: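 Pectoral fin malformation was recorded as a binary endpoint at 120 hpf in wild-type Tropical 5D larvae, which had been dechorionated and exposed statically from 6 hpf at 28C in 0.64% DMSO. Dead embryos were excluded.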

[3] = Tanguay_ZF_120hpf_CFIN_legacy: (Legacy) Oregon State University Tanguay Lab 120 Hour Post-fertilization zebrafish Assay for Caudal Fin Malformation (AID 2283649)
Method in brief: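 Binary brightfield scoring of caudal fin defects at 120 hpf after static, light-shielded exposure at 28C from 6 hpf. Tropical 5D embryos, chorion removed with pronase at 4 hpf, final DMSO 0.64%.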

[4] = Tanguay_ZF_120hpf_CIRC_legacy: (Legacy) Oregon State University Tanguay Lab 120 Hour Post-fertilization zebrafish Assay for Circulatory Malformation (AID 2283651)
Method in brief: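 Binary circulatory malformation call at 120 hpf by brightfield imaging of zebrafish larvae; chorion removed at 4 hpf, static exposure from 6 hpf in sealed dark plates at 28C, final DMSO 0.64%; non-mortality endpoints skipped if embryo died.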

[5] = Tanguay_ZF_120hpf_SWIM_legacy: (Legacy) Oregon State University Tanguay Lab 120 Hour Post-fertilization zebrafish Assay for Swim Bladder Malformation (AID 2283654);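 further: swim bladder malformation in each larva scored yes or no under brightfield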
Method in brief: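 Scoring is binary for swim bladder defects at 120 hpf, by brightfield inspection of zebrafish larvae. Embryos were exposed singly from 6 hpf after pronase dechorionation, at 28C with 0.64% DMSO; mortality excluded scoring.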

[6] = Tanguay_ZF_120hpf_TRUN_legacy: (Legacy) Oregon State University Tanguay Lab 120 Hour Post-fertilization zebrafish Assay for Truncated Body (AID 2283655)
Method in brief: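 Binary presence/absence of truncated body is recorded at 120 hpf by brightfield, with non-mortality endpoints skipped after death. Exposure is static from 6 hpf in sealed dark plates at 28C, using dechorionated wild-type zebrafish, 0.64% DMSO.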

[7] = Tanguay_ZF_120hpf_NC_legacy: (Legacy) Oregon State University Tanguay Lab 120 Hour Post-fertilization zebrafish Assay for Notochord and Tail Malformation (AID 2283656)
Method in brief: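 Binary scoring of notochord distortion by brightfield microscopy; embryos dying were not scored. Wild-type Tropical 5D embryos, chorion removed, exposed singly and statically from 6 to 120 hpf, 28C, sealed, 0.64% DMSO.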

[8] = Tanguay_ZF_120hpf_PIG_legacy: (Legacy) Oregon State University Tanguay Lab 120 Hour Post-fertilization zebrafish Assay for Pigmentation Malformation (AID 2283650)
Method in brief: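 Pigment malformation recorded as a binary call at 120 hpf in zebrafish (Tropical 5D) exposed singly from 6 hpf after pronase dechorionation. Static, sealed, 28C exposure, 0.64% DMSO; mortality excludes scoring; positive-direction fit against DMSO.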

Measured: AC50

Clc1cccc(C(Cl)(Cl)Cl)n1
inactive: [1] | [2] | [3] | [4] | [5] | [6] | [7]

O=C(Nc1ccccc1-c1ccc(Cl)cc1)c1cccnc1Cl
inactive: [1] | [2] | [8] | [4] | [5] | [6]

CCCCOCN(C(=O)CCl)c1c(CC)cccc1CC
inactive: [1] | [2] | [3] | [8] | [6] | [7]

Nc1c(Cl)c(F)nc(OCC(=O)O)c1Cl
inactive: [1] | [3] | [8] | [4] | [6] | [7]

O=C(O)c1c(Cl)ccc2cc(Cl)cnc12
inactive: [2] | [3] | [8] | [5] | [7]

COP(=S)(OC)SCn1nnc2ccccc2c1=O
inactive: [3] | [8] | [4] | [5] | [7]

CC(C)C1(C)N=C(c2ncccc2C(=O)O)NC1=O (stereo not drawn)
inactive: [2] | [3] | [8] | [6] | [7]

CNC(=O)Oc1cccc2ccccc12
inactive: [1] | [3] | [4] | [5] | [6]

CC1(C)CCC(=Cc2ccc(Cl)cc2)C1(O)Cn1cncn1 (stereo not drawn)
inactive: [2] | [3] | [4] | [5] | [6] | [7]

CC(C)=CC1C(C(=O)OCc2coc(Cc3ccccc3)c2)C1(C)C (stereo not drawn)
inactive: [2] | [3] | [8] | [4] | [5]

CCCCC(O)(Cn1cncn1)c1ccc(Cl)cc1Cl (stereo not drawn)
inactive: [1] | [2] | [8] | [4] | [5] | [6] | [7]

CO/N=C(/C1=NOCCO1)c1ccccc1Oc1ncnc(Oc2ccccc2Cl)c1F
active: [3] 6.85 µM
inactive: [1] | [2] | [4] | [7]

OC(c1ccc(Cl)cc1)(c1ccc(Cl)cc1)C(Cl)(Cl)Cl
inactive: [2] | [3] | [8] | [4] | [5] | [7]

CC(C)N1C(=O)c2ccccc2NS1(=O)=O
inactive: [1] | [2] | [4] | [5] | [6]

COC(=O)NC(=S)Nc1ccccc1NC(=S)NC(=O)OC
inactive: [1] | [2] | [3] | [8] | [5] | [6] | [7]

COc1cc(Cl)c(OC)cc1Cl
inactive: [1] | [2] | [3] | [8] | [4] | [5] | [7]

CC(C)N1C(=O)N(c2ccccc2)CSC1=NC(C)(C)C
inactive: [1] | [2] | [3] | [8] | [5] | [6] | [7]

CN/C(=N\[N+](=O)[O-])NCc1cnc(Cl)s1
inactive: [1] | [2] | [3] | [4] | [5] | [6] | [7]

O=c1n(Cl)c(=O)n(Cl)c(=O)n1Cl
inactive: [2] | [3] | [8] | [4] | [5] | [6] | [7]

CCNP(=S)(OC)O/C(C)=C/C(=O)OC(C)C (stereo not drawn)
inactive: [2] | [3] | [8] | [4] | [5] | [6] | [7]

CC(C)Nc1nc(Cl)nc(NC(C)C)n1
inactive: [1] | [2] | [3] | [4] | [5] | [6] | [7]

From PubChem BioAssay (EPA / NIEHS)
